# Reference: PubChem BioAssay
# The source made the active and inactive calls.
# Experiments:
# [1] = A549 cell viability effects, profiling panel, calcein-AM fluorescence, 48 h, basal (AID 1162); conditions: higher = more signal
# [2] = adipocyte viability effects, profiling panel, cell-based, 3T3-L1 adipocytes, calcein-AM fluorescence, 48 h, basal (AID 1163); conditions: 3T3-L1 adipocytes viability, higher = more signal
# [3] = HepG2 cell viability effects, profiling panel, calcein-AM fluorescence, 48 h, basal (AID 1164); conditions: higher = more signal
# [4] = MM1S cell viability effects, profiling panel, calcein-AM fluorescence, 48 h, basal (AID 1165); conditions: higher = more signal;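 note: viability of MM1S multiple myeloma cells under basal unstimulated conditions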
# [5] = basal RPMI8226 viability, no added stimulus, profiling panel, cell-based, calcein-AM fluorescence, 48 h, PK04 Diversity Set (AID 1166); conditions: RPMI8226 myeloma viability, higher = more signal;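 note: cells grown under basal conditions without added stimulus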
# [6] = basal HepG2 mitochondrial membrane potential changes, profiling panel, cell-based, JC-1 fluorescence, 24 h, 100 nL compound (AID 1167); conditions: higher = more signal
# [7] = basal 3T3-L1 adipocyte mitochondrial potential changes, profiling panel, cell-based, JC-1 fluorescence, 3T3-L1 adipocytes, 24 h, 100 nL compound (AID 1168); conditions: JC-1 mitochondrial fluorescence, higher = more signal, called active from +8 up or from −8 down
# [8] = basal RPMI8226 mitochondrial membrane potential changes, profiling panel, cell-based, JC-1 fluorescence, 24 h, 100 nL compound (AID 1169); conditions: RPMI8226 myeloma, JC-1 mitochondrial potential fluorescence, higher = more signal
# [9] = basal MM1S mitochondrial membrane potential changes, profiling panel, cell-based, JC-1 fluorescence, 24 h, 100 nL compound (AID 1170); conditions: higher = more signal
# [10] = A549 lung cancer cell viability effects, profiling panel, resazurin fluorescence, 24 h, PK04 Diversity Set (AID 1171); conditions: higher = more signal, called active from +8 up or from −8 down
# Note: test concentration not given here.
Structure (SMILES),z-score [1],z-score [2],z-score [3],z-score [4],z-score [5],z-score [6],z-score [7],z-score [8],z-score [9],z-score [10]
COc1ccc(CCNC(=O)[C@@]2(Sc3ccc(C)cc3)CC(=O)N(C3CCCCC3)[C@@H]2c2ccc(CO)cc2I)cc1,1.06,-0.475,-0.242,-2.14,-2.93,-0.836,-0.792 (inactive),-0.632,-1.33,1.11 (inactive)
C=CCOC(=O)[C@@H]1[C@H]2C(=O)O[C@H](c3ccccc3)[C@H](c3ccccc3)N2[C@H](c2ccc(OCCOC(=O)[C@@H]3C[C@@H]4C(=O)N[C@@H](CCCCN(C)C)C(=O)N4[C@@H]3c3ccc(O)cc3)cc2)[C@@]12C(=O)Nc1ccc(I)cc12,-0.303,-0.247,0.295,-0.7,-0.857,-1.93,-0.171 (inactive),-0.95,-1.45,0.417 (inactive)
CC(=O)n1cc(C(O)C2C=CC3C(=O)N(C)C(=O)C3N2Nc2ccccc2)c2ccccc21 (stereo not given),-0.617,-0.652,-0.804,0.305,-1.25,-1.58,-0.454 (inactive),-0.0553,0.118,-0.162 (inactive)
Cc1ccc(S[C@]2(C(=O)NC(C)C)CC(=O)N(Cc3ccccc3Cl)[C@@H]2c2ccc(CO)cc2I)cc1,-0.0542,-0.05,-0.125,-2.71,-1.58,-1.08,-0.443 (inactive),-0.195,-1.6,1.11 (inactive)
CC(C)C[C@@H]1NC(=O)[C@@H]2C[C@H](C(=O)NCCCCCN)[C@H](c3cccc(OCCO)c3)N2C1=O,0.938,0.624,1.89,0.767,1.26,1.75,0.00134 (inactive),-0.71,-0.495,-0.217 (inactive)
Cc1ccc(S[C@]2(C(=O)NCC(C)C)CC(=O)N(Cc3cc(C(F)(F)F)cc(C(F)(F)F)c3)[C@@H]2c2ccc(CO)cc2I)cc1,-0.431,0.299,-0.588,-3.16,-2.29,-0.523,-0.3 (inactive),-0.39,-1.01,-0.227 (inactive)
CN(C)CCCC[C@@H]1NC(=O)[C@H]2C[C@@H](C(=O)NCCCCCNC(=O)CS)[C@@H](c3cccc(OCCO)c3)N2C1=O,0.33,-0.0603,0.0814,-0.649,-0.0199,-0.246,-0.034 (inactive),0.0925,0.0356,-0.0288 (inactive)
COC(=O)c1c(CC[C@@H](CO)NC(=O)N2CCC[C@H]2Cn2cc(-c3ccccn3)nn2)oc(C(C)=O)c1C(=O)OC,-0.204,1,-1.02,0.208,1.18,-0.443,-0.922 (inactive),0.859,-0.475,0.133 (inactive)
COCCCNC(=O)C1N=C(c2ccc(OCCCO)cc2)N(c2ccccc2)O1 (stereo not given),-0.201,0.829,-0.393,0.399,0.336,-0.205,-0.183 (inactive),-0.492,-0.213,0.938 (inactive)
[N-]=[N+]=Nc1ccccc1C[C@]1(C(=O)NCC(O)CO)N=C(c2ccc(OCCCO)cc2)O[C@H]1c1ccccc1N=[N+]=[N-] (stereo not given in full),-1.04,-0.676,-1.12,-2.98,-3.14,-0.162,0.153 (inactive),-1.19,-1.3,-1.19 (inactive)
C=CCOC(=O)[C@H]1[C@@H]2C(=O)O[C@@H](c3ccccc3)[C@@H](c3ccccc3)N2[C@@H](c2ccc(OCCOC(=O)[C@H]3C[C@H]4C(=O)N[C@@H](CC(C)C)C(=O)N4[C@H]3c3ccc(O)cc3)cc2)[C@]12C(=O)Nc1ccc(I)cc12,0.709,-0.212,1.8,-2.02,0.0851,-0.626,-0.804 (inactive),-0.418,-0.859,0.0559 (inactive)
COc1ccc([Si](C)(C)[C@H]2[C@H](CC(=O)N3Cc4ccccc4C[C@H]3CO)O[C@@]3(C(=O)N(Cc4ccc(N5CCC5=O)cc4)c4ccccc43)[C@@H]2C)cc1,-0.279,0.656,-0.727,-2.32,-3.26,1.67,0.657 (inactive),-1.04,-0.928,-0.0964 (inactive)
CN(C)CCCCCCNC(=O)[C@@H]1C[C@@H]2C(=O)N[C@@H](CCCCN)C(=O)N2[C@@H]1c1cccc(OCCO)c1,0.73,0.565,1.25,-0.137,0.207,1.87,0.247 (inactive),-0.209,0.135,0.159 (inactive)
O=C1C[C@]2(c3ccc([N+](=O)[O-])cc3)C(=O)N(CCN3CCOCC3)c3cc(CO)ccc3[C@H]2N1C1CCCCC1,0.648,0.239,1.87,-0.121,0.346,0.756,0.155 (inactive),0.0691,-0.509,-1.17 (inactive)
COc1cc(CO)cc(I)c1O[C@H]1C=C(C(=O)NCCO)C[C@@H](N(CCN2CCOCC2)C(=O)C2CCOC2)[C@@H]1O (stereo not given in full),0.736,-0.917,0.51,0.317,0.402,1.05,0.57 (inactive),0.0404,0.684,-0.435 (inactive)
COc1ccc([C@H]2C[C@H]3C(Br)=C[C@@H]2C(=O)[C@]32CO2)cc1,0.321,0.0531,-0.193,-2.75,-1.55,-0.262,0.558 (inactive),-0.556,-0.914,0.217 (inactive)
COc1ccc([Si](C)(C)[C@@H]2[C@@H](CCO)O[C@]3(C(=O)N(Cc4ccc(N5C(=O)COc6ccccc65)cc4)c4ccccc43)[C@H]2C)cc1,-1.54,-0.0973,-3.87,-2.41,-3.72,-0.917,-0.189 (inactive),-0.923,-1.53,-2.38 (inactive)
C=CCN1C(=O)[C@]2(O[C@H](CCO)[C@@H]([Si](C)(C)c3ccc(OC)cc3)[C@@H]2C)c2cc(N3CCCCC3=O)ccc21,-1.25,0.257,-2.15,-2.54,-3.82,-0.61,-0.305 (inactive),-0.982,-1.63,-3.52 (inactive)
COc1ccc(C(=O)O[C@H]2CC[C@]3(C)C4=C(CCC3C2(C)C)[C@]2(C)CC[C@H]([C@H](C)CCCC(C)C)[C@@]2(C)CC4)cc1 (stereo not given in full),0.373,0.586,0.729,0.41,0.784,2.19,0.375 (inactive),-0.0976,-1.47,0.936 (inactive)
O=C(NCc1ccccc1)[C@@H]1c2ccccc2C(=O)N(CC23CC4CC(CC(C4)C2)C3)[C@H]1c1ccc(CO)cc1,0.449,-0.475,0.57,-0.708,-0.896,0.362,-0.924 (inactive),-0.136,-0.711,-0.471 (inactive)
COCCOC(=O)N1C(=O)[C@@]2(c3ccccc31)[C@H](c1ccc(O)cc1)N1[C@H](c3ccccc3)[C@H](c3ccccc3)OC(=O)[C@H]1[C@@H]2C(=O)NC[C@H](O)c1ccccc1,0.205,1.15,0.311,-0.534,-1.99,-1.02,-0.184 (inactive),0.266,-0.142,-1.1 (inactive)
NCCCCCNC(=O)[C@@H]1C[C@@H]2C(=O)NCC(=O)N2[C@@H]1c1ccc(O)cc1,0.685,-0.366,0.678,0.545,0.895,1.32,0.114 (inactive),-0.0558,-0.408,0.508 (inactive)
O=C1O[C@H](c2ccccc2)[C@H](c2ccccc2)N2[C@H]1[C@@H](C(=O)O)[C@]1(C(=O)Nc3ccc(C#CCCO)cc31)[C@H]2c1ccc(O)cc1,1.46,0.339,-0.215,0.536,0.858,-0.308,-0.395 (inactive),-0.896,-0.565,1.52 (inactive)
C=CCNC(=O)[C@H]1[C@@H]2C(=O)O[C@@H](c3ccccc3)[C@@H](c3ccccc3)N2[C@@H](c2ccc(O)cc2)[C@]12C(=O)N(C(=O)OCCOC)c1ccc(C#CCNC(N)=O)cc12,-0.755,0.0896,0.264,-0.303,-0.479,-1.33,0.817 (inactive),-0.294,0.179,-0.157 (inactive)
C=CCOC(=O)[C@H]1[C@@H]2C(=O)O[C@@H](c3ccccc3)[C@@H](c3ccccc3)N2[C@@H](c2ccc(OCCOC(=O)[C@H]3C[C@H]4C(=O)N5CCC[C@H]5C(=O)N4[C@H]3c3ccc(O)cc3)cc2)[C@]12C(=O)Nc1ccc(I)cc12,0.321,1.47,-0.167,-0.484,-0.231,-0.518,-0.32 (inactive),-0.00574,-0.286,-1.16 (inactive)
[N-]=[N+]=Nc1ccccc1C[C@]1(C(N)=O)N=C(c2ccc(OCCCO)cc2)O[C@H]1c1ccccc1,0.0914,0.124,-0.0857,-1.9,-0.495,-0.543,-0.387 (inactive),-0.265,-0.0874,0.453 (inactive)
CC(C)N1C(=O)c2ccccc2[C@](C)(C(=O)NCc2ccccc2)[C@@H]1c1ccc(CO)cc1,0.82,0.48,-0.699,-0.656,-0.0073,-0.265,-0.426 (inactive),-0.833,-0.472,-0.0838 (inactive)
[N-]=[N+]=NCc1ccccc1[C@@H]1OC(c2ccc(OCCCO)cc2)=N[C@]1(CCS(=O)(=O)c1ccccc1)C(=O)NCc1ccccc1,-0.137,1.09,0.0616,-0.158,-1.04,-0.0428,0.0135 (inactive),-0.143,-0.979,0.201 (inactive)
OC([C@@H]1CC(c2ccccc2)=NO1)[C@H]1CC(c2ccccc2)=NO1 (stereo not given in full),1.51,0.222,1.59,0.703,-0.132,1.05,0.635 (inactive),-0.847,0.439,1.04 (inactive)
C[N+](C)(C)CCCCNC(=O)[C@H]1C[C@H]2C(=O)N[C@@H](Cc3ccccc3)C(=O)N2[C@H]1c1ccc(O)cc1,-0.111,-0.649,0.0005,0.27,-0.546,0.169,-0.333 (inactive),-0.831,-1.13,-0.486 (inactive)
